Assay results published in PubChem BioAssay (NCATS).
Inconclusive results are not listed. Active and inactive are the calls of the source. The call rests on the fitted dose curve; in most records, active means well fitted cell-killing curve with a large enough effect; inconclusive means small, poorly fitted or top-dose-only effect; inactive means no such curve, though single readings can be large or run the other way.

assay: qHTS of pediatric cancer cell lines to identify multiple opportunities for drug repurposing: Primary screen for SJ-GBM2 cells (AID 1347091); conditions: SJ-GBM2 viability, CellTiter-Glo luminescence, 48 h; series mostly up to 46 µM
In short: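 Eight- or eleven-point concentration series, 48 h treatment at 37 degrees C in growth media; readout CellTiter-Glo luminescence. Potency and efficacy were taken from the concentration-response curves.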
Potency means the concentration at half of the fitted maximal effect.

**Q.** With CCOC(=O)[C@H](CCc1ccccc1)N[C@@H](C)C(=O)N1[C@@H](C(=O)O)C[C@H]2CCC[C@@H]21 as the compound, how does the Potency read?
**A.** The Potency was 20.9 µM (active).

**Q.** With Nc1ncn([C@@H]2O[C@H](CO)[C@@H](O)[C@@H]2O)c(=O)n1 as the compound, how does the Potency read?
**A.** The Potency was 7.43 µM (active).

**Q.** With COC1=C2C[C@@H](C)C[C@H](OC)[C@@H](O)[C@@H](C)C=C(C)[C@H](OC(N)=O)[C@@H](OC)C=CC=C(C)C(=O)NC(=CC1=O)C2=O as the compound, how does the Potency read?
**A.** The Potency was 0.743 µM (active).

**Q.** For COc1ccc2c(c1OC)C(=O)OC2[C@H]1c2c(cc3c(c2OC)OCO3)CCN1C (some centres undefined), which Potency is on record?
**A.** Its Potency is 0.132 µM (active).

**Q.** For COc1cc(N2CCC(C(N)=O)CC2)ccc1Nc1nc(N)c(Cl)c(Nc2ccccc2S(=O)(=O)C(C)C)n1, which Potency is on record?
**A.** Its Potency is “inactive”.

**Q.** Which Potency does the source give for COc1cc(CCc2cc(NC(=O)c3ccc(N4C[C@@H](C)N[C@@H](C)C4)cc3)n[nH]2)cc(OC)c1 here?
**A.** Its Potency is 13.2 µM (active).

**Q.** With NC(=O)Nc1cc(-c2ccc(CN3CCOCC3)cc2)sc1C(N)=O as the compound, how does the Potency read?
**A.** The Potency was 0.059 µM (active).

**Q.** For CN(CC(=O)N(Cc1ccc(C2CCCCC2)cc1)c1ccc(C(=O)O)c(O)c1)S(=O)(=O)c1c(F)c(F)c(F)c(F)c1F, which Potency is on record?
**A.** Its Potency is 11.8 µM (active).

**Q.** Which Potency does the source give for FC(F)(F)c1ccc(Nc2nc3ccc(Oc4ccnc(-c5ncc(C(F)(F)F)[nH]5)c4)cc3[nH]2)cc1 here?
**A.** Its Potency is 16.6 µM (active).

**Q.** Which Potency does the source give for CC(C)NC[C@@H](C(=O)N1CCN(c2ncnc3c2[C@H](C)C[C@H]3O)CC1)c1ccc(Cl)cc1 here?
**A.** Its Potency is 3.32 µM (active).

**Q.** Which Potency does the source give for Nc1ccc(C(=O)Nc2cccc(-c3nc(N4CCOCC4)c4oc5ncccc5c4n3)c2)cn1 here?
**A.** Its Potency is 3.72 µM (active).

**Q.** Which Potency does the source give for CN1CCc2c(c3ccccc3n2Cc2ccc(C(=O)NO)cc2)C1 here?
**A.** The Potency was 23.5 µM (active).

**Q.** Which Potency does the source give for CN(C)CC(=O)N1CCC(c2ccc(NC(=O)c3ncc(C#N)[nH]3)c(C3=CCCCC3)c2)CC1 here?
**A.** Its Potency is 18.7 µM (active).

**Q.** Which Potency does the source give for Oc1ccc([C@@H]2Oc3ccc(O)cc3[C@@H]3CCC[C@@H]32)cc1 here?
**A.** The Potency was 13.2 µM (active).

**Q.** Which Potency does the source give for CC(=O)ON=C1C(c2c(O)[nH]c3cc(Br)ccc23)=Nc2ccccc21 here?
**A.** Its Potency is 2.96 µM (active).

**Q.** With COc1cc2c(cc1OC)[C@@H]1C(=O)c3ccc4c(c3O[C@@H]1CO2)C=CC(C)(C)O4 as the compound, how does the Potency read?
**A.** The Potency was 18.7 µM (active).

**Q.** For CCCNC(=O)[C@H]1O[C@H]1C(=O)N[C@H](C(=O)N1CCC[C@@H]1C(=O)OC)C(C)CC (some centres undefined), which Potency is on record?
**A.** Its Potency is 23.5 µM (active).

**Q.** For NC(=O)N1CCC(CC(=O)N2CCC([C@H]3c4ncc(Br)cc4CCc4cc(Cl)cc(Br)c43)CC2)CC1, which Potency is on record?
**A.** Its Potency is 16.6 µM (active).

**Q.** Which Potency does the source give for CN1CCCN(C(=O)c2cccc(-c3ccc(C=C4C(=O)Nc5ccc(Cl)cc54)o3)c2)CC1 here?
**A.** Its Potency is 16.6 µM (active).

**Q.** With CS(=O)(=O)N1CCc2c(-c3cnc(N)nc3)nc(N3CCOCC3)nc21 as the compound, how does the Potency read?
**A.** Its Potency is 0.209 µM (active).

**Q.** Which Potency does the source give for C#C[C@]1(O)CC[C@@H]2[C@@H]3CCc4cc(O)ccc4[C@H]3CC[C@@]21C here?
**A.** Its Potency is 18.7 µM (active).

**Q.** Which Potency does the source give for CCN(CC)CCCCNc1ncc2c(n1)N(C)C(=O)N(c1c(Cl)c(OC)cc(OC)c1Cl)C2 here?
**A.** The Potency was 14.8 µM (active).

**Q.** With O=C(O)C=Cc1ccc(Cn2ccnc2)cc1 as the compound, how does the Potency read?
**A.** The Potency was “inactive”.

**Q.** With Cc1cnn(C)c1C(=O)Nc1cc(Nc2ccc3c(C=Cc4ccccn4)n[nH]c3c2)ccc1F as the compound, how does the Potency read?
**A.** The Potency was 18.7 µM (active).

**Q.** With COc1cc2c(cc1O)CCC1C2CC[C@@]2(C)C1CC[C@@H]2O (some centres undefined) as the compound, how does the Potency read?
**A.** Its Potency is 0.833 µM (active).

**Q.** With COc1cccc2c1C(=O)c1c(O)c3c(c(O)c1C2=O)C[C@@](O)(C(C)=O)C[C@H]3O[C@H]1C[C@H](N)[C@H](O)[C@H](C)O1 as the compound, how does the Potency read?
**A.** Its Potency is 0.0662 µM (active).

**Q.** For O=C(C=Cc1ccc(CN(CCO)CCc2c[nH]c3ccccc23)cc1)NO, which Potency is on record?
**A.** The Potency was 0.118 µM (active).

**Q.** Which Potency does the source give for O=C(Nc1nnc(-c2ccco2)o1)c1cc(-c2ccccc2)nc2ccccc12 here?
**A.** Its Potency is 7.43 µM (active).

**Q.** With C=CCNC1=C2C[C@@H](C)C[C@H](OC)[C@@H](O)[C@@H](C)C=C(C)[C@H](OC(N)=O)[C@@H](OC)C=CC=C(C)C(=O)NC(=CC1=O)C2=O as the compound, how does the Potency read?
**A.** Its Potency is 0.59 µM (active).

**Q.** For c1cc(N[C@@H]2CCNC2)nc(-c2cnc3ccc(-c4cn[nH]c4)cn23)c1, which Potency is on record?
**A.** Its Potency is 16.6 µM (active).

**Q.** Which Potency does the source give for COc1ccc(S(=O)(=O)Nc2cccnc2Nc2ccc(O)cc2)cc1 here?
**A.** The Potency was 0.0235 µM (active).

**Q.** For C[C@H](NC(=O)C(C#N)=Cc1cccc(Br)n1)c1ccccc1, which Potency is on record?
**A.** Its Potency is 2.96 µM (active).

**Q.** Which Potency does the source give for COc1cc(C(=O)NC2CCN(C)CC2)ccc1Nc1ncc2c(n1)N(C1CCCC1)CCC(=O)N2C(C)C here?
**A.** The Potency was 2.35 µM (active).

**Q.** For CC(C=CC1=C(C)CCCC1(C)C)=CC=CC(C)=CC(=O)Nc1ccc(O)cc1, which Potency is on record?
**A.** Its Potency is 38.2 µM (active).
